Source: PubChem
This is a sample that favours compounds with a hit; in the whole collection about 3.7% have one here.
MazEF act = increases E. coli MazEF RNase cleavage of RNA. P0AE70. FAM/BHQ RNA-DNA oligo cleavage fluorescence, 5 h. activation, % at 20 µM. 0.32% of 350,000 active; in the data active = activation above about 50%
BoNT A protease = blocks Botulinum neurotoxin A light chain protease; AID 588499; multiplex microsphere protease substrate cleavage, flow cytometry; 0.17% of 360,000 active; inhibition, % at 10 µM; note: plate controls were buffer without enzyme for full effect and enzyme alone for no effect
BoNT F protease = inhibitors of Botulinum neurotoxin F light chain protease; Multiplex microsphere protease cleavage assay, flow cytometry; inhibition, % at 10 µM; 0.22% of 360,000 active; in the data active = inhibition above about 35%, passing the limit was not always enough; inconclusive = no clear call, values can overlap the other calls; note: plate controls were buffer without enzyme for full effect and enzyme alone for no effect
Autofluor counter = flagged as autofluorescent in microsphere protease counterscreen. compound autofluorescence counterscreen, microsphere flow cytometry; stronger effect = higher value. fluorescence intensity (concentration not given with the values). 3.1% of 360,000 active. AID 624483; in the data active = fluorescence intensity above about 16000; inconclusive = no clear call, values can overlap the other calls
Anthrax LF prot = inhibitors of Bacillus anthracis lethal factor protease | P15917 | multiplex microsphere protease cleavage assay, LF | inhibition, % at 10 µM | 0.12% of 360,000 active; note: plate controls were buffer without enzyme for full effect and enzyme alone for no effect
Target sequence (P15917 whole entry, looked up): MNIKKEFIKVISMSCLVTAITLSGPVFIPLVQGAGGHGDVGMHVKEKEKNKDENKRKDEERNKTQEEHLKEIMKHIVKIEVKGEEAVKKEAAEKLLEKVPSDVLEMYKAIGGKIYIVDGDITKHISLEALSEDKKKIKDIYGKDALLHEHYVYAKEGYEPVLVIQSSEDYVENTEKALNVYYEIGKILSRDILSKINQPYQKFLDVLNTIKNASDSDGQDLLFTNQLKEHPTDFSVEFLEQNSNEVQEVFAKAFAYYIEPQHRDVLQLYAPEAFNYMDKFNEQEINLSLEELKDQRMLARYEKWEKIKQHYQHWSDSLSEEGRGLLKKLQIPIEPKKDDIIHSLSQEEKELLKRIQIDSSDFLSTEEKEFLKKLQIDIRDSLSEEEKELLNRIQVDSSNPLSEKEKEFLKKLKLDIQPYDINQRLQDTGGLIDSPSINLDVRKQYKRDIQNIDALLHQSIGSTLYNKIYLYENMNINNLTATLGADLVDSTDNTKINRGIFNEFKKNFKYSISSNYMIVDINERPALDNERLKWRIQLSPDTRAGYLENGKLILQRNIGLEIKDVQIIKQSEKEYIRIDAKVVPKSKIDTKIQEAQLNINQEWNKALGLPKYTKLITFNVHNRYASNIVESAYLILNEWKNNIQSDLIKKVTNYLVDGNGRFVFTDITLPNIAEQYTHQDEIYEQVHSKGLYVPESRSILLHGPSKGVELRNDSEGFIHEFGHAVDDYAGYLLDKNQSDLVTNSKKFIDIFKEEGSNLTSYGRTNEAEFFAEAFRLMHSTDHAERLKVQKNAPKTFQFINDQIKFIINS
* marks the source's active call; other numbers are inactive results; ? = inconclusive; . = not tested or not shown. Cut-off read from the data, not from the text of the source, unless noted: active = inhibition above about 30%; inconclusive = no clear call, values can overlap the other calls; inactive = below that.

SMILES	MazEF act	BoNT A protease	BoNT F protease	Autofluor counter	Anthrax LF prot
O=C(Nc1cc(C(F)(F)F)ccc1N1CCOCC1)c1ccc2ccccc2n1	8	0	-2	19909*	-5
Cn1c(C(=O)NCCN2CCOCC2)cc2sccc21	3	1	4	7678	0
Cc1cccc(C)c1OCC(O)CNC(C)(C)C (stereo not drawn)	6	1	2	16186*	-3
Cn1c(SCC(=O)N2CC(=O)Nc3ccccc32)nnc1C(F)(F)F	0	-3	-6	6101	-2
COc1ccc(NS(=O)(=O)c2ccc3c(c2)CCC(=O)N3)c(OC)c1	-10	0	-1	16726*	2
CCCC(=O)c1c(O)[nH]c(=O)[nH]c1=O	-4	-1	-2	22341*	2
Cc1nn(-c2ccccc2)c(C)c1C(=O)OCC(=O)N1CCN(S(=O)(=O)c2ccccc2)CC1	2	?	1	21834*	-3
COc1cnc(-c2ccccn2)nc1Oc1ccc(Cl)c2ccccc12	-7	-4	-8	17538*	-2
O=C(O)C1CCCCC1C(=O)NCCc1ccccc1 (stereo not drawn)	-2	1	1	15725	-11
O=C1CCC(=O)N1OCCCOc1ccccc1	-6	-2	-1	17200*	-3
CC(C)C[C@H]1CNC(=O)C(=O)N1C[C@@H]1CCCN1C[C@H](Cc1ccccc1)N1C[C@H](Cc2ccccc2)N(CC2CCCCC2)C(=O)C1=O	.	-1	-9	5017	-7
Cc1cc(S(=O)(=O)Nc2nc(CN3CCOCC3)nc3sc4c(c23)CCC4)cc(C)c1C	1	.	.	.	.
COc1ccc(Cl)cc1S(=O)(=O)NC(C)C(=O)NCCN1CCOCC1 (stereo not drawn)	3	0	1	3643	4
CCCCCOc1ccc(NC(=O)C2OC3OC(C)(C)OC3C3OC(C)(C)OC23)cc1 (stereo not drawn)	-2	0	-3	2407	-2
CC(C)C[C@H](NC(=O)N1CCN(c2ccccc2)CC1)C(=O)O	0	-1	-9	11082	-5
CC(=O)Nc1ccc(CN(C)c2c(C)nc3ccc(C(=O)NC4CCN(Cc5ccccc5)CC4)cn23)cc1	.	0	0	3576	-5
COc1ccc(OCCOC(=O)c2cccc(-n3cnnn3)c2)cc1	4	-1	-3	20878*	0
CN(C)C(=O)c1cccc(-c2cccc(-c3nc(C(=O)NCc4ccccc4)cc4c3[C@H](CCO)N(S(=O)C(C)(C)C)C4)c2)c1 (stereo partly drawn)	.	0	-16	6070	3
COc1ccc(OC)c(C(C)NC(C)=O)c1 (stereo not drawn)	1	-4	-5	18227*	-3
CC(C)(C)S(=O)(=O)c1cnc2c(-c3ccc(F)cc3)cnn2c1N	40	?	-1	21191*	1
COCCCN(C(=O)CCOc1ccccc1C)c1c(N)n(Cc2ccccc2)c(=O)[nH]c1=O	-28	.	.	.	.
CN1CCc2c(sc3nc(SCC(N)=O)n(-c4ccccc4)c(=O)c23)C1	12	1	3	?	-8
Cc1cccn2c(=O)c3cc(C(=O)NCCN4CCOCC4)c(=N)n(CCN4CCOCC4)c3nc12	7	0	-1	4309	-1
CCC(C)(C)NC(=O)C1CCN(c2nc(C)cc(C)n2)CC1	-3	-1	-1	16929*	-1
CCc1nnc(NC(=O)Cn2nc(-c3ccc(OC)c(OC)c3)ccc2=O)s1	1	1	3	8710	0
SMILES	MazEF act	BoNT A protease	BoNT F protease	Autofluor counter	Anthrax LF prot
Cc1ccc(NC(=O)CCS(=O)(=O)c2ccc3nc(C)sc3c2)c(C)c1	.	0	-6	5846	-6
CC1C(=O)Nc2ccc(S(=O)(=O)NCCc3ccc(Cl)cc3)cc2NC1=O (stereo not drawn)	2	0	-10	6347	6
COc1ccc(Br)c(Cn2c(C)c(C(=O)NCc3ccc4c(c3)OCCO4)sc2=O)c1	.	0	-8	5664	-3
COc1[nH]c(/N=C/c2ccccc2)c(C#N)c1C#N	74*	-2	-31	3338	-9
O=[N+]([O-])c1ccc(Cl)c(/C=N/N2CCN(Cc3ccccc3)CC2)c1	8	1	1	21691*	-9
O=S(=O)(c1ccccc1C(F)(F)F)N1CCN(S(=O)(=O)c2ccccc2C(F)(F)F)CC1	-14	1	3	22001*	-3
COc1cccc(C(=O)NC2=NCCS2)c1OC	7	?	-1	19499*	-7
CC(O)C1CCC2C3CCC4CC(O)CCC4(C)C3C(=O)CC12C (stereo not drawn)	2	1	-2	5890	1
COCCNC(=O)c1[nH]c(C(F)(F)F)nc1-c1ccccc1	.	-1	-9	6961	-2
O=C(CC(CC(=O)c1ccccc1)c1ccccc1)c1ccccc1	2	1	-18	3836	16
CC(C)CC(N)c1csc(Nc2cc(Oc3ccccc3)ncn2)n1 (stereo not drawn)	.	0	-22	3655	4
O=C(NCCCc1ccccc1)C1CC(=O)N(c2ccc3c(c2)OCCO3)C1 (stereo not drawn)	-5	?	2	20162*	-2
CCOc1ccc(/C=N/NC(=O)c2ccc(F)cc2)cc1CN1CC2CC(C1)c1cccc(=O)n1C2 (stereo not drawn)	1	-1	-4	5334	-6
CCOC(=O)CSc1nc2c(c(-c3ccc(C)o3)c1C#N)CCCC2	4	0	-2	23315*	0
C=CCSc1ncc(C#N)c(N)n1	2	-2	-3	20496*	-2
O=C1CCC(=O)N1OCCCCOc1ccccc1	0	0	-6	4219	-2
CCC(CC)N1CCN(Cc2nc3ccccc3c(=O)n2-c2ccc(F)cc2)CC1	15	1	?	3911	-4
O=C(COc1ccc2ccc(=O)oc2c1)Nc1ccc2c(c1)OCCO2	14	-7	-11	21506*	2
CCOC(=O)C1=C(C)NC(=O)C(C(N)=O)C12CCCC2 (stereo not drawn)	5	?	-4	23702*	-3
O=C(N1CCOCC1)n1cnc2ccccc21	2	0	-5	5975	-3
COc1ccccc1CNc1nc2nc(C)c(Cl)c(=O)n2[nH]1	-9	?	1	21476*	-4
CN(C)CCN(C)C1CN(C2CCCC2)S(=O)(=O)C1 (stereo not drawn)	.	0	-1	6020	-6
Cc1nnc(NC(=O)C2CCCCC2)s1	6	?	-4	22880*	-3
COc1ccc(OCc2nn3c(Cn4cnc5ccccc54)nnc3s2)cc1	-12	-2	-2	16600*	-5
COc1ccc(-c2cc(-c3c(O)c(OC)c4occc4c3OC)[nH]n2)cc1	-2	?	-5	21696*	-7
Cc1ccc(C(=O)Nc2nc3ccc(S(C)(=O)=O)cc3s2)s1	2	2	3	21772*	-1
COc1ccc(N2CCN(C(=O)c3ccc4c(=O)n(Cc5ccc6c(c5)OCO6)c(=O)[nH]c4c3)CC2)cc1	10	-2	8	4369	-2
Cc1c(O[C@@H]2O[C@H](CO)[C@@H](O)[C@H](O)[C@H]2O)ccc2c1oc(=O)c1ccccc12	1	3	35*	3855	-2
O=C(CSc1nnc(Cc2ccccc2)n1-c1ccccc1)NNC(=O)Cc1ccccc1	-15	2	2	21981*	3
CCCCCCC1CCC(c2nc(-c3ccncc3)no2)CC1 (stereo not drawn)	-3	0	-3	9094	-1
